Source: PubChem BioAssay (Tox21)
Results filed as inconclusive are left out. Entries that show only a call come without a potency. The source made the active and inactive calls. Calls follow the shape of the full dose curve.

Molecular target: Acetylcholinesterase (Homo sapiens) (UniProt P22303)
Test: Acetylcholinesterase (AChE) small molecule antagonists: colormetric cell-based qHTS assay (AID 1347395); also: nearly all actives have a fitted effect of over 30% in size
Settings: SH-SY5Y cells AChE activity, colorimetric (Ellman); series mostly up to 115 µM
In short: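 SH-SY5Y cells; cpd 30 min 37 C; + DTNB/acetylthiocholine, 90 min 37 C; colorimetric thiocholine read; qHTS.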
Potency is read from the fitted curve at half-maximal effect.

Acetylcholinesterase (Homo sapiens), sequence (P22303 whole entry, looked up): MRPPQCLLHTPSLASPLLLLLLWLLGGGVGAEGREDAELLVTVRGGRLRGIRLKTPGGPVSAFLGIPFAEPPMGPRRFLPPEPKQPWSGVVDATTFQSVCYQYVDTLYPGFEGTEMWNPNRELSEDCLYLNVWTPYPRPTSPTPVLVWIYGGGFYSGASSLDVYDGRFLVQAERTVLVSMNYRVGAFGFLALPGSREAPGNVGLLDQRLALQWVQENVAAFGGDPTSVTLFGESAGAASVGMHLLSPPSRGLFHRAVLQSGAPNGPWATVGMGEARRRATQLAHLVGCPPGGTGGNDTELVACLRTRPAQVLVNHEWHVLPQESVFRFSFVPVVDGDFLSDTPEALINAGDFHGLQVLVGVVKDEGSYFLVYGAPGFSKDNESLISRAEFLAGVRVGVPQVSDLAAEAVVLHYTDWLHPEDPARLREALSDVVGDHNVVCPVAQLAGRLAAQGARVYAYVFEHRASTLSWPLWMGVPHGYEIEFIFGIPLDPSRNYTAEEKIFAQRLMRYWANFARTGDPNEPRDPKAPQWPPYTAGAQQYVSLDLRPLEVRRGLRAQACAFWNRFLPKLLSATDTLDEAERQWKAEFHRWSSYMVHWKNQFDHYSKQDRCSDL

SMILES | Potency | activity, negative = inhibition
CCCNC(=O)NS(=O)(=O)c1ccc(Cl)cc1 | inactive | –
CC(C)=CCCC(C)CCO (stereo not given) | inactive | –
CNS(=O)(=O)Cc1ccc2[nH]cc(CCN(C)C)c2c1 | inactive | –
CC(=O)O[C@H](CC(=O)[O-])C[N+](C)(C)C | inactive | –
CCCOCCO | inactive | –
O=c1c2ccccc2oc2ccccc12 | inactive | –
CC(CN)CCCN (stereo not given) | inactive | –
COC(=O)c1ccccc1 | inactive | –
O=C(O)CCCCCCC(=O)O | inactive | –
CCCCCC=O | inactive | –
CC(CCC(=O)O)(c1ccc(O)cc1)c1ccc(O)cc1 | inactive | –
CN1CN(C)CN(C)C1 | inactive | –
CSCC[C@H](NC(=O)[C@H](Cc1c[nH]c2ccccc12)NC(=O)CCNC(=O)OC(C)(C)C)C(=O)N[C@@H](CC(=O)O)C(=O)N[C@@H](Cc1ccccc1)C(N)=O | inactive | –
O=c1[nH]c2ccccc2n1CCCN1CCN(C(c2ccccc2)c2ccccc2)CC1 | inactive | –
CN(C)c1ccc(Cc2ccc(N(C)C)cc2)cc1 | inactive | –
COc1c(Cl)c(Cl)c(Cl)c(Cl)c1Cl | inactive | –
CCCc1ncc(C(=O)O)s1 | inactive | –
CC1(C)CC(N=C=O)CC(C)(CN=C=O)C1 (stereo not given) | inactive | –
CCC(CO)(CO)CO | inactive | –
C/C=C/C=N/NC(=O)c1ccncc1 | inactive | –

SMILES | Potency | activity, negative = inhibition
CC/C=C(\C)C=O | inactive | –
CC(C)OC(=O)C(C(=O)OC(C)C)=C1SC=CS1 | inactive | –
CC(O)COc1ccccc1 (stereo not given) | inactive | –
NCCCC[C@H](N[C@@H](CCc1ccccc1)C(=O)O)C(=O)N1CCC[C@H]1C(=O)O | inactive | –
CC1(O)CSC(C)(O)CS1 (stereo not given) | inactive | –
Cc1ccc(C(=O)O)cc1[N+](=O)[O-] | inactive | –
CCOCC(O)COc1ccc(NC(=O)CC[S+](C)C)cc1 (stereo not given) | inactive | –
O=[N+]([O-])c1ccccc1Nc1ccccc1 | inactive | –
CC(=O)Oc1ccccc1C(=O)O | inactive | –
COCCOC(=O)C1=C(C)NC(C)=C(C(=O)OC(C)C)C1c1cccc([N+](=O)[O-])c1 (stereo not given) | inactive | –
CN1CCN(CCCN2c3ccccc3Sc3ccc(Cl)cc32)CC1 | inactive | –
O=C(O)CC(C(=O)O)S(=O)(=O)O (stereo not given) | inactive | –
NC(=O)OCC(COC(N)=O)c1ccccc1 | inactive | –
CC/C(=C(\c1ccc(O)cc1)c1ccc(OCCN(C)C)cc1)c1ccccc1 | 44.9 µM (active) | –
O=C(O)c1ccc[n+]([O-])c1 | inactive | –
C[C@]12CC[C@@H]3c4ccc(O)cc4CC[C@H]3[C@@H]1CC[C@@H]2O | inactive | –
Cc1cc(NC(=O)C2=C(O)c3ccccc3S(=O)(=O)N2C)no1 | inactive | –
O=C(O)c1[nH]n(-c2ccc(S(=O)(=O)O)cc2)c(=O)c1N=Nc1ccc(S(=O)(=O)O)cc1 | inactive | –
Cc1ccsc1C(=CCCN1CCC[C@@H](C(=O)O)C1)c1sccc1C | inactive | –
NC[C@H]1O[C@H](O[C@H]2[C@H](O)[C@@H](O[C@H]3O[C@H](CO)[C@@H](O)[C@H](N)[C@H]3O)[C@H](N)C[C@@H]2N)[C@H](N)[C@@H](O)[C@@H]1O | – | 1.64% [at 23.6 µM] (inactive)

Molecular target: Acetylcholinesterase (Homo sapiens) (UniProt P22303)
Test: Acetylcholinesterase (AChE) small molecule antagonists: enzyme-based qHTS assay (AID 1347397); also: nearly all actives have a fitted effect of over 55% in size
Settings: Potency: AChE enzyme activity inhibition; outcome: AChE enzyme activity inhibition; series mostly up to 115 µM
In short: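 Colorimetric DTNB readout of acetylthiocholine hydrolysis, 10 min at room temperature, after 30 min room-temperature exposure of 50 mU/mL recombinant human enzyme to compound; DMSO vehicle control.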

SMILES | Potency | activity change, negative = inhibition
CCCNC(=O)NS(=O)(=O)c1ccc(Cl)cc1 | inactive | –
CC(C)=CCCC(C)CCO (stereo not given) | inactive | –
CNS(=O)(=O)Cc1ccc2[nH]cc(CCN(C)C)c2c1 | inactive | –
CC(=O)O[C@H](CC(=O)[O-])C[N+](C)(C)C | inactive | –
CCCOCCO | inactive | –
O=c1c2ccccc2oc2ccccc12 | inactive | –
CC(CN)CCCN (stereo not given) | inactive | –
COC(=O)c1ccccc1 | inactive | –
O=C(O)CCCCCCC(=O)O | inactive | –
CCCCCC=O | inactive | –
CC(CCC(=O)O)(c1ccc(O)cc1)c1ccc(O)cc1 | inactive | –
CN1CN(C)CN(C)C1 | inactive | –
CSCC[C@H](NC(=O)[C@H](Cc1c[nH]c2ccccc12)NC(=O)CCNC(=O)OC(C)(C)C)C(=O)N[C@@H](CC(=O)O)C(=O)N[C@@H](Cc1ccccc1)C(N)=O | inactive | –
O=c1[nH]c2ccccc2n1CCCN1CCN(C(c2ccccc2)c2ccccc2)CC1 | inactive | –
CN(C)c1ccc(Cc2ccc(N(C)C)cc2)cc1 | inactive | –
COc1c(Cl)c(Cl)c(Cl)c(Cl)c1Cl | inactive | –
CCCc1ncc(C(=O)O)s1 | inactive | –
CC1(C)CC(N=C=O)CC(C)(CN=C=O)C1 (stereo not given) | inactive | –
CCC(CO)(CO)CO | inactive | –
C/C=C/C=N/NC(=O)c1ccncc1 | inactive | –

SMILES | Potency | activity change, negative = inhibition
CC/C=C(\C)C=O | inactive | –
CC(C)OC(=O)C(C(=O)OC(C)C)=C1SC=CS1 | inactive | –
CC(O)COc1ccccc1 (stereo not given) | inactive | –
NCCCC[C@H](N[C@@H](CCc1ccccc1)C(=O)O)C(=O)N1CCC[C@H]1C(=O)O | inactive | –
CC1(O)CSC(C)(O)CS1 (stereo not given) | inactive | –
Cc1ccc(C(=O)O)cc1[N+](=O)[O-] | inactive | –
CCOCC(O)COc1ccc(NC(=O)CC[S+](C)C)cc1 (stereo not given) | inactive | –
O=[N+]([O-])c1ccccc1Nc1ccccc1 | inactive | –
CC(=O)Oc1ccccc1C(=O)O | inactive | –
COCCOC(=O)C1=C(C)NC(C)=C(C(=O)OC(C)C)C1c1cccc([N+](=O)[O-])c1 (stereo not given) | inactive | –
CN1CCN(CCCN2c3ccccc3Sc3ccc(Cl)cc32)CC1 | inactive | –
O=C(O)CC(C(=O)O)S(=O)(=O)O (stereo not given) | inactive | –
NC(=O)OCC(COC(N)=O)c1ccccc1 | inactive | –
CC/C(=C(\c1ccc(O)cc1)c1ccc(OCCN(C)C)cc1)c1ccccc1 | 79.9 µM (active) | –
O=C(O)c1ccc[n+]([O-])c1 | inactive | –
C[C@]12CC[C@@H]3c4ccc(O)cc4CC[C@H]3[C@@H]1CC[C@@H]2O | inactive | –
Cc1cc(NC(=O)C2=C(O)c3ccccc3S(=O)(=O)N2C)no1 | inactive | –
O=C(O)c1[nH]n(-c2ccc(S(=O)(=O)O)cc2)c(=O)c1N=Nc1ccc(S(=O)(=O)O)cc1 | inactive | –
Cc1ccsc1C(=CCCN1CCC[C@@H](C(=O)O)C1)c1sccc1C | inactive | –
NC[C@H]1O[C@H](O[C@H]2[C@H](O)[C@@H](O[C@H]3O[C@H](CO)[C@@H](O)[C@H](N)[C@H]3O)[C@H](N)C[C@@H]2N)[C@H](N)[C@@H](O)[C@@H]1O | – | 0.27% [at 23.6 µM] (inactive)
